Experimental data published in PubChem BioAssay (Tox21).
Inconclusive results are not listed. Entries that show only a call come without a potency. Activity calls are given as the source filed them. Unless noted, the call rests on the fitted dose curve; in most records, active means well fitted curve in the direction sought with a large enough effect in the repeat runs; inconclusive means weak or mixed curves; inactive means no such curve, though single readings can be large; an effect the other way counts as inactive or inconclusive.

Tests used:
[1] = qHTS assay to test for compound auto fluorescence at 535 nm (green) in HEK293 cells (AID 720680)
[2] = qHTS assay to test for compound auto fluorescence at 460 nm (blue) in HEK293 cell free culture (AID 720681)
Procedure, shortened: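 Blue fluorescence (Ex 405/Em 460 nm, triamterene-equivalent) was read immediately after pin transfer of compound or DMSO into medium (DMEM, 10% FBS) without cells.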

[3] = qHTS assay to test for compound auto fluorescence at 535 nm (green) in HEK293 cell free culture (AID 720682)
Procedure, shortened: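 Using fluorescein as calibrant, autofluorescence was quantified at 485/535 nm in cell-free DMEM containing 10% FBS after pintool addition of compound or vehicle.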

[4] = qHTS assay to test for compound auto fluorescence at 590 nm (red) in HEK293 cell free culture (AID 720683)
Procedure, shortened: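 Red-channel autofluorescence of compounds in culture medium (DMEM, 10% FBS), no cells, measured at 540/590 nm. Rose Bengal sodium is the reference fluorophore for equivalence.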

[5] = qHTS assay to test for compound auto fluorescence at 590 nm (red) in HepG2 cell free culture (AID 720684)
Procedure, shortened: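 Steps: dispense MEM/10% FBS medium, no cells; pin compound or DMSO vehicle; read red channel, Ex/Em 540/590 nm. Output given as Rose Bengal sodium equivalents.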

[6] = qHTS assay to test for compound auto fluorescence at 535 nm (green) in HepG2 cell free culture (AID 720686)
[7] = qHTS assay to test for compound auto fluorescence at 460 nm (blue) in HepG2 cells (AID 720687)
Procedure, shortened: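 Blue-channel autofluorescence (Ex/Em 405/460 nm, triamterene-equivalent) was measured after 1 hr compound exposure at 37 C, 5% CO2. Cells were HepG2, plated overnight at 37 C in MEM plus 10% FBS.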

[8] = target: Glucocorticoid receptor (Homo sapiens) (UniProt P04150); experiment: qHTS assay to identify small molecule agonists of the glucocorticoid receptor (GR) signaling pathway (AID 720691; active means well fitted activation curve with a large enough effect in the signal ratio in the repeat runs, not every such curve was filed as active; the % refers to the signal ratio); details: GR-bla HeLa, beta-lactamase reporter ratio, 18 h; activation: at 62.4 µM (top of the series)
Sequence of Glucocorticoid receptor (Homo sapiens) (P04150 whole entry, looked up): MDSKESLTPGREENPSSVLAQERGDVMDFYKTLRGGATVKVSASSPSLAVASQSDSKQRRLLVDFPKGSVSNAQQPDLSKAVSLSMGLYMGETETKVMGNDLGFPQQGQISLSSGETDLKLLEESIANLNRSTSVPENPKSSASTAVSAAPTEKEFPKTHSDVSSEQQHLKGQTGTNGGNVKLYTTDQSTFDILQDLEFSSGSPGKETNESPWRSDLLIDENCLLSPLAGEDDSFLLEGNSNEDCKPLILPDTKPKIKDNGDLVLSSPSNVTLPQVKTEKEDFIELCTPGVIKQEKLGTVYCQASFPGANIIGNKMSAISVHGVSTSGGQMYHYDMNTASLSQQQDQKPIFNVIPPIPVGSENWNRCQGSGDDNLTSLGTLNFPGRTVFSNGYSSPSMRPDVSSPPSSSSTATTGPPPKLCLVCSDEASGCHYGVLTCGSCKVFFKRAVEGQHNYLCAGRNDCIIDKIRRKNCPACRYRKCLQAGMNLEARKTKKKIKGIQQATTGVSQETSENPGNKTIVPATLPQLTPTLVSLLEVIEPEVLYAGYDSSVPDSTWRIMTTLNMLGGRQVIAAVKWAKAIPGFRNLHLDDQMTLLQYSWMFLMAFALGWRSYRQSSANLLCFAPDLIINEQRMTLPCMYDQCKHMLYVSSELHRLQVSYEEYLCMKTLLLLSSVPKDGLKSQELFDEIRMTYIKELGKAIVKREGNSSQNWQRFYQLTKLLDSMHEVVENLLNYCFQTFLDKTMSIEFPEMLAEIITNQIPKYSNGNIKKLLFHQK
Procedure, shortened: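 Agonist mode in a HeLa line carrying a GRE-controlled beta-lactamase reporter. Compounds act for 18 h at 37 C before a 2 h room-temperature FRET substrate step and fluorescence reading.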

[9] = target: Glucocorticoid receptor (Homo sapiens) (UniProt P04150); experiment: qHTS assay to identify small molecule antagonists of the glucocorticoid receptor (GR) signaling pathway (AID 720692; active means well fitted inhibition curve with a large enough effect in the signal ratio in the repeat runs, not every such curve was filed as active; the % refers to the signal ratio)
Procedure, shortened: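 Cells plated, rested 4 h at 37 C/5% CO2; compounds in DMSO pin-transferred; dexamethasone added to 5 nM final; 18 h at 37 C; B/G FRET substrate added, 2 h room temperature; fluorescence measured.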

[10] = qHTS assay to identify small molecule antagonists of the glucocorticoid receptor (GR) signaling pathway - cell viability counter screen (AID 720693); further: nearly all actives have a fitted effect of over 55% in size
[11] = qHTS assay for identifying genotoxic compounds that show differential cytotoxicity against isogenic chicken DT40 cell lines with known DNA damage response pathways - wild type cell line (AID 743012); further: nearly all actives have a fitted effect of over 60% in size; further: potency means the concentration at half of the fitted maximal effect
Procedure, shortened: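 Cells (DT40 wild type, 300/well) are treated with DMSO-dissolved compounds after a ~0.5 h pre-incubation and kept 40 h at 37 C/5% CO2. Viability is then measured by CellTiter-Glo luminescence following 30 min at room temperature.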

[12] = qHTS assay to identify small molecule antagonists of the androgen receptor (AR) signaling pathway - cell viability counter screen (AID 743033; further: nearly all actives have a fitted effect of over 45% in size; further: potency means the concentration at half of the fitted maximal effect)
[13] = qHTS assay to identify small molecule antagonists of the androgen receptor (AR) signaling pathway using the MDA cell line - cell viability counter screen (AID 743041; further: nearly all actives have a fitted effect of over 45% in size)
Procedure, shortened: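 Cells were plated at 3,000 per well and left 5 h. Compounds in DMSO were then pinned in, followed by R1881. After 16 h at 37C, CellTiter-Fluor fluorescence gave viability.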

[14] = qHTS assay to test for compound auto fluorescence at 460 nm (blue) in HepG2 cell free culture (AID 720685)
Procedure, shortened: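 Compound (23 nL) or DMSO pinned into cell-free MEM with 10% FBS; blue fluorescence read at 405/460 nm excitation/emission, expressed as auto-fluorescence equivalency to triamterene.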

[15] = qHTS assay for identifying genotoxic compounds that show differential cytotoxicity against isogenic chicken DT40 cell lines with known DNA damage response pathways - Rad54/Ku70 mutant cell line (AID 743015); further: nearly all actives have a fitted effect of over 60% in size; further: potency means the concentration at half of the fitted maximal effect
[16] = target: Androgen receptor (Homo sapiens) (UniProt P10275); experiment: qHTS assay to identify small molecule antagonists of the androgen receptor (AR) signaling pathway (AID 743035; active means well fitted inhibition curve with a large enough effect in the signal ratio in the repeat runs, not every such curve was filed as active; the % refers to the signal ratio; further: potency means the concentration at half of the fitted maximal effect)
Sequence of Androgen receptor (Homo sapiens) (P10275 whole entry, looked up): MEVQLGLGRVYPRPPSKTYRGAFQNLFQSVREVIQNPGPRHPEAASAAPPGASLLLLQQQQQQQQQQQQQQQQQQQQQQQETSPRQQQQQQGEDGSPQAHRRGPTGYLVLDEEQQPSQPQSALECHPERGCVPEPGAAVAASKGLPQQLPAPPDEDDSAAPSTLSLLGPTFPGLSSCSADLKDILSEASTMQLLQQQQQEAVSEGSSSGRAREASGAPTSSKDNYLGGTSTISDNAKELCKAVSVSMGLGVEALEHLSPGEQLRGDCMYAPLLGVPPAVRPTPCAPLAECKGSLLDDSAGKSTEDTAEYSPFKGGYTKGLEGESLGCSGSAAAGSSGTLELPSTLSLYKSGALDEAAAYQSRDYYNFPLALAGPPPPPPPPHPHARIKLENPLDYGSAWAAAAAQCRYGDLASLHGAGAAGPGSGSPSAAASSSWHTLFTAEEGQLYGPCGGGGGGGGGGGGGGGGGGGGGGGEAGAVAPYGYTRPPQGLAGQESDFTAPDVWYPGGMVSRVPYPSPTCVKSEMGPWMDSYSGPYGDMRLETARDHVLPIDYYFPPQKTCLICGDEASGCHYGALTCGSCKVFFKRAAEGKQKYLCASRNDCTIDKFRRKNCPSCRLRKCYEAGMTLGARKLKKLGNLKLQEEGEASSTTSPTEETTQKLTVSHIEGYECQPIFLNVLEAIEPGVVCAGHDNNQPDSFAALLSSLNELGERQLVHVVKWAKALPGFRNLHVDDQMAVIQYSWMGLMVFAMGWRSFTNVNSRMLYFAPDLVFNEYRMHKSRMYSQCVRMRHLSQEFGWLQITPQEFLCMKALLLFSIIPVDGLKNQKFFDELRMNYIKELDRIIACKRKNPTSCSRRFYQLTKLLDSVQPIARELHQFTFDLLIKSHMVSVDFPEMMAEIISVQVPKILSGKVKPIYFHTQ
Procedure, shortened: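 Antagonism is scored as loss of R1881-driven beta-lactamase reporter expression in HEK293 cells carrying the reporter under a UAS element, after 16 h co-treatment at 37C and a 2 h room-temperature FRET substrate read.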

[17] = target: Androgen receptor (Homo sapiens) (UniProt P10275); experiment: qHTS assay to identify small molecule agonists of the androgen receptor (AR) signaling pathway using the MDA cell line (AID 743040; further: nearly all actives have a fitted effect of over 20% in size)
Procedure, shortened: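 Cells plated, 5 h at 37C/0% CO2; compound or DMSO pinned; 16 h at 37C; ONE-Glo added; luminescence measured after 30 min at room temperature. Reporter line: MDA-kb2 with MMTV-luciferase responsive to AR and GR.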

[18] = target: Androgen receptor (Homo sapiens) (UniProt P10275); experiment: qHTS assay to identify small molecule antagonists of the androgen receptor (AR) signaling pathway using the MDA cell line (AID 743042; further: nearly all actives have a fitted effect of over 55% in size; further: potency means the concentration at half of the fitted maximal effect)
Procedure, shortened: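 Antagonist mode: compounds plus R1881 agonist added to MDA-kb2 AR-luc cells, incubated 16 h at 37C. Luciferase reporter luminescence quantified, with multiplexed CellTiter-Fluor readout for cell viability.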

[19] = qHTS assay for identifying genotoxic compounds that show differential cytotoxicity against isogenic chicken DT40 cell lines with known DNA damage response pathways - Rev3 mutant cell line (AID 743014); further: nearly all actives have a fitted effect of over 55% in size; further: potency means the concentration at half of the fitted maximal effect
[20] = target: Androgen receptor (Homo sapiens) (UniProt P10275); experiment: qHTS assay to identify small molecule agonists of the androgen receptor (AR) signaling pathway (AID 743036; active means well fitted activation curve with a large enough effect in the signal ratio in the repeat runs, with a control signal flat, not every such curve was filed as active; the % refers to the signal ratio)
Procedure, shortened: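 In this Tox21 qHTS, 2,000 HEK293 AR-bla cells per well were incubated with compounds for 16 h at 37C and 5% CO2. Fluorescence intensity was recorded 2 h after adding LiveBLAzer B/G FRET substrate at room temperature.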

Row | Compound | Potency [1] | Potency [2] | Potency [3] | Potency [4] | Potency [5] | Potency [6] | outcome [7] | Potency [8] | Potency [9] | Potency [10] | Potency [11] | Potency [12] | Potency [13] | outcome [14] | Potency [15] | Potency [16] | Potency [17] | Potency [18] | Potency [19] | Potency [20]
1 | O=C(OC1C[C@@H]2CC3C[C@H](C1)N2CC3=O)c1c[nH]c2ccccc12 (stereo partly drawn) | inactive | inactive | inactive | inactive | inactive | inactive | inactive | inactive | inactive | inactive | 26.6 µM (active) | inactive | inactive | – | – | – | – | – | – | –
2 | OC[C@H]1O[C@@H](O[C@H]2[C@H](O)[C@@H](O)[C@H](O)O[C@@H]2CO)[C@H](O)[C@@H](O)[C@@H]1O | inactive | inactive | inactive | inactive | – | inactive | inactive | inactive | inactive | inactive | inactive | inactive | inactive | inactive | inactive | inactive | inactive | inactive | – | –
3 | CCCOc1cc(N)ccc1C(=O)OCCN(CC)CC | inactive | inactive | inactive | inactive | inactive | inactive | inactive | – | inactive | inactive | inactive | inactive | inactive | – | inactive | inactive | inactive | inactive | inactive | inactive
4 | CC1C(=O)CC2C3(C)CCC2(C(C)C(=O)O)C(=O)C13 (stereo not drawn) | inactive | inactive | inactive | inactive | – | inactive | inactive | inactive | inactive | inactive | inactive | inactive | inactive | inactive | inactive | – | – | – | inactive | –
5 | C[C@]12CC[C@@H]3c4ccc(O)cc4CC[C@H]3[C@@H]1CC[C@@H]2OP(=O)(O)O | inactive | inactive | inactive | inactive | inactive | inactive | inactive | – | – | inactive | inactive | inactive | inactive | – | inactive | – | – | – | inactive | –
6 | NCCCC[C@H](NC(=O)[C@@H]1CCCN1C(=O)[C@@H]1CSSC[C@H](N)C(=O)N[C@@H](Cc2ccccc2)C(=O)N[C@@H](Cc2ccccc2)C(=O)N[C@@H](CCC(N)=O)C(=O)N[C@@H](CC(N)=O)C(=O)N1)C(=O)NCC(N)=O | inactive | inactive | inactive | – | inactive | inactive | inactive | inactive | inactive | inactive | inactive | inactive | inactive | inactive | inactive | – | – | – | inactive | –
7 | CNC[C@@H]1CC[C@@H](N)[C@@H](O[C@H]2[C@H](O)[C@@H](O[C@H]3OC[C@](C)(O)[C@H](NC)[C@H]3O)[C@H](N)C[C@@H]2N)O1 | inactive | inactive | inactive | inactive | – | inactive | inactive | – | – | inactive | inactive | inactive | inactive | inactive | inactive | – | – | – | inactive | –
8 | CN(C)CCCN1c2ccccc2C(C)(C)c2ccccc21 | inactive | inactive | inactive | inactive | – | inactive | inactive | inactive | – | inactive | 18.8 µM (active) | – | – | inactive | 21.1 µM (active) | inactive | inactive | inactive | 26.6 µM (active) | inactive
9 | O=C(O)CC/C=C\CC[C@@H]1[C@@H](N2CCCCC2)[C@@H](O)C[C@@H]1OCc1ccc(-c2ccccc2)cc1 | inactive | inactive | inactive | inactive | – | inactive | inactive | inactive | inactive | inactive | 13.3 µM (active) | – | inactive | inactive | – | – | inactive | inactive | – | inactive
10 | CCC(=O)c1ccc2c(c1)N(CCCN1CCN(CCO)CC1)c1ccccc1S2 | inactive | inactive | inactive | inactive | – | inactive | inactive | – | – | inactive | 2.66 µM (active) | – | – | – | 4.22 µM (active) | – | – | – | 2.66 µM (active) | –
11 | CCOc1ccc(N=C(C)Nc2ccc(OCC)cc2)cc1 | inactive | inactive | inactive | inactive | – | inactive | inactive | – | – | inactive | 23.7 µM (active) | – | inactive | inactive | 23.7 µM (active) | – | – | – | 23.7 µM (active) | –
12 | CC(=O)O[C@H]1CC[C@@]2(C)C(=CC[C@H]3[C@@H]4CC[C@H](C(C)=O)[C@@]4(C)CC[C@@H]32)C1 | inactive | inactive | inactive | inactive | – | inactive | inactive | inactive | – | inactive | inactive | inactive | inactive | inactive | inactive | – | – | – | – | –
13 | CCC(C)[C@@H](N)C(=O)O (stereo partly drawn) | inactive | inactive | inactive | – | inactive | inactive | inactive | inactive | inactive | inactive | inactive | inactive | inactive | inactive | inactive | – | – | – | inactive | –
14 | CCCCc1cc2c(=O)c(C(=O)OC)c[nH]c2cc1OCc1ccccc1 | inactive | inactive | inactive | – | inactive | inactive | inactive | inactive | inactive | inactive | inactive | inactive | inactive | inactive | inactive | – | – | – | inactive | –
15 | O=C1CSC2(CCN(CCCN3c4ccccc4Sc4ccc(Cl)cc43)CC2)N1 | inactive | inactive | inactive | inactive | – | inactive | inactive | – | – | – | 5.96 µM (active) | – | inactive | inactive | 8.41 µM (active) | 21.3 µM (active) | inactive | – | 7.5 µM (active) | –
16 | C=C1C(=O)O[C@H]2[C@H]1CC/C(C)=C\CC[C@@]1(C)O[C@@H]21 | inactive | inactive | inactive | inactive | – | inactive | inactive | – | – | – | 2.98 µM (active) | 23.9 µM (active) | – | inactive | 4.22 µM (active) | 23.9 µM (active) | inactive | 6.68 µM (active) | 2.98 µM (active) | –
17 | C[N+](C)(CCCCCC[N+](C)(C)C1c2ccccc2-c2ccccc21)C1c2ccccc2-c2ccccc21 | inactive | inactive | inactive | inactive | – | inactive | inactive | inactive | inactive | inactive | – | – | inactive | inactive | – | – | – | – | – | –
